Screening results: PubChem, National Center for Advancing Translational Sciences (NCATS)
This is a sample that favours compounds with a hit; in the whole collection about 7.9% have one here.
HCMV antiviral: qHTS Assay for inhibitors of the human cytomegalovirus (HCMV). HFF cells, HCMV-luciferase reporter, 72 h; stronger effect = lower value. activity change, negative = inhibition, % at 57.5 µM. 410,000 compounds, 4.5% hits. AID 1259415, 2018; in the data active = activity change below about -60%; inconclusive = no clear call, values can overlap the other calls; inactive = above about -39%
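Two-dose cell screen: HFF monolayers treated with compounds and infected with luciferase-expressing HCMV at 1 PFU/cell, 72 h at 37C, then lysed for luciferase measurement.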
MARV entry inh: qHTS for inhibitors of binding or entry into cells for Marburg Virus | Marburg virus pseudotyped entry inhibition, cell reporter | Potency, µM (titrated, usually from 37.8 µM), for inactives: at the highest dose activity change, negative = inhibition, hits mostly inhibitors | 300,000 compounds, 1.8% hits | AID 540276, 2011; calls by dose curve; tested in HEK293 cells; also: potency is read from the fitted curve at half-maximal effect
HCV inh: qHTS Assay for Inhibitors of Hepatitis C Virus (HCV). 340,000 compounds, 3.4% hits. Huh7.5.1 HCVcc-Cre infection, luciferase reporter, 44 h. Potency, µM (doses to about 41.8 µM), without a hit: top-dose activity change, negative = inhibition, most hits filed as inhibitors; active = well fitted inhibition curve with a large enough effect; inconclusive = small, poorly fitted or top-dose-only effect, or another doubt; inactive = no such curve, though single readings can be large or run the other way; also: potency is read from the fitted curve at half-maximal effect
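Compounds are dispensed onto cells plated 4 h earlier at 1,000 per well, with HCVcc-Cre virus (about 0.5 moi) added next. Following 44 h of culture, luminescent signal is measured for 15 sec after 15 min with substrate at room temperature.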
LASV entry inh: qHTS for Inhibitors of binding or entry into cells for Lassa Virus; Lassa virus pseudotype entry inhibition, cell reporter; Potency, µM (titrated, usually from 37.9 µM), for inactives: at the highest dose activity change, negative = inhibition, most hits filed as inhibitors; 300,000 compounds, 1.2% hits; AID 540256, 2011; calls by dose curve; tested in HEK293 cells; also: potency is read from the fitted curve at half-maximal effect; nearly all actives have a fitted effect of over 50% in size
FMDV antiviral: High Throughput Screening for Foot and Mouth Disease Virus Antivirals | FMDV antiviral cell-based qHTS | Potency, µM (highest dose often 57.9 µM), inactives show top-dose activity change, negative = inhibition, most hits filed as inhibitors | 410,000 compounds, 1.2% hits; calls by dose curve; tested in HEK293T cells; also: read-out not given here; potency is read from the fitted curve at half-maximal effect; nearly all actives have a fitted effect of over 45% in size
* hit, by the source's call; ? = inconclusive; . = no result given; [ ] = remark or other dose. % is scaled to controls: 0 for no effect and ±100 for the full control effect.

SMILES | HCMV antiviral | MARV entry inh | HCV inh | LASV entry inh | FMDV antiviral
O=C(NC(=S)NC(c1ccccc1)c1ccncc1)c1ccccc1 (stereo not given) | -10.0 | 6.51µM* | ? | ? | ?
CC(C)(C)N1C(=O)[C@H]2[C@@H](c3ccc(Br)cc3)N3C(=O)N(c4ccc(Br)cc4)C(=O)[C@@]3(Cc3ccccc3)[C@H]2C1=O | . | . | 7.94µM* | . | -16.5%
COc1cccc(N2C(=O)C(CC(=O)Nc3ccccc3)N(CCc3sccc3C)C2=O)c1 (stereo not given) | -4.0 | ? | . | ? | -4.2%
COc1cc(C(N)=O)cc(Br)c1OCc1ccccc1 | ? | 1.3% | ? | -17.2% | -8.6%
COc1cccc(OCc2nnc(-c3cccs3)o2)c1 | -77.3* | . | . | . | .
CCn1c2ccccc2c2cc(NC(=O)c3ccco3)ccc21 | -69.3* | -13.8% | 3.16µM* | ? | .
COc1ccc(CCNCc2ccc(F)cc2)cc1OC | 4.8 | ? | 8.2% | 1.6% | -13.6%
COc1ccc(C2C(C(=O)/C=C/c3ccco3)=C(O)C(=O)N2CCN2CCOCC2)cc1 (stereo not given) | 11.2 | ? | 11.2µM* | 2.1% | -0.7%
COc1ccc(C(=O)NCCN(C)C)c2nc3ccccc3cc12 | -99.7* | 1.26µM* | ? | ? | -11.1%
OCCNCc1cc(Br)ccc1OCc1ccccc1 | -67.6* | ? | -16.5% | -20.3% | -24.8%
OC(c1cccnc1)c1ccc2c(c1)CN(Cc1ccc(-c3ccccc3Cl)o1)CCO2 (stereo not given) | . | . | . | . | 2.5%
COc1cc(OC)c(OC)cc1/C=N/Nc1nc2ccccc2[nH]1 | 2.5 | . | -8.2% | . | -8.5%
CCOC(=O)c1ccc(O)c(-n2cc3c(c2-c2ccccc2)c(=O)n(C)c(=O)n3C)c1 | 1.1 | . | . | . | -9.0%
CN(C)c1ccc(/C=C(\NC(=O)c2ccccc2)C(=O)NCc2cccnc2)cc1 | -5.9 | 11.6%[46.1 µM] | -7.3% | 13.1%[46.1 µM] | 31.8%
COCC(=O)NC1CC(C)(C)Cc2c1cnn2-c1ccc(F)cc1 (stereo not given) | -28.9 | . | 5.4% | . | 18.7%
CCCS(=O)(=O)c1c(S(=O)(=O)CCC)c2c(N)cccn2c1C(=O)c1ccc(Br)cc1 | ? | ? | ? | ? | 4.0%
O=C(NNC(=S)Nc1ccc(Cl)cc1Cl)c1ccncc1 | -2.1 | ? | 14.2% | 19.3% | 30.5%
C[C@@H]1O[C@@H](O[C@@H]2C=C3CC[C@@H]4C(CC[C@]5(C)[C@@H](c6ccc(=O)oc6)CC[C@]45O)[C@@]3(C)CC2)[C@H](O)[C@H](O)[C@H]1O (stereo not given in full) | -96.9* | . | 0.562µM* | . | ?
CC(C)(C)OC(=O)N(Cc1ccccc1)Cc1cccc(OCc2cccc(NC(=O)c3ccccc3)c2)c1 | -28.5 | . | 7.94µM* | . | ?
CCc1ccc(NC(=O)NNC(=O)c2ccc3ccccc3c2O)cc1 | -82.3* | . | 5.6% | . | 13.6%
Fc1c(F)c(F)c(/C=N/NC(=S)Nc2cccnc2)c(F)c1F | -81.4* | ? | ? | ? | ?
Cc1ccc(S(=O)(=O)N(C)c2ccc(C(=O)N3CCN(Cc4ccc5c(c4)OCO5)CC3)cc2)cc1 | -95.0* | ? | 4.47µM* | ? | 15.8µM*
CCn1c2ccccc2c2cc(NC(=O)COc3ccccc3OC)ccc21 | -27.1 | ? | ? | ? | 0.0%
O=C(N/N=C/c1ccc[nH]1)c1ccccc1O | -91.8* | -16.8%[14.2 µM] | -11.1% | -13.1% | 0.0%
CC(C)c1cnc2c(c1SCC(=O)c1ccc(Cl)cc1)c(=O)n(C)c(=O)n2C | -23.7 | . | . | ? | ?
SMILES | HCMV antiviral | MARV entry inh | HCV inh | LASV entry inh | FMDV antiviral
CCOc1ccc(Nc2c3ccccc3nc3ccccc23)cc1 | -80.6* | . | 3.98µM* | . | ?
Clc1cccc(-c2cc3nc4c(c(NCc5ccco5)n3n2)CCCC4)c1 | 94.6 | -27.5% | 10µM* | -2.7% | .
CC(C)(C)c1nc2ccc(NS(=O)(=O)c3ccc(F)c(F)c3F)cc2[nH]1 | -66.2* | -0.2%[46.1 µM] | -5.0% | -11.8% | -9.7%
CCc1ccc(C(=O)c2cn(CC(=O)Nc3ccc(F)cc3)c3ccc(OC)cc3c2=O)cc1 | -70.5* | -0.2%[46.1 µM] | . | 6.4%[46.1 µM] | -25.3%
CCOC(=O)C1=C(C)NC(=S)NC1c1ccc(-c2ccc(Cl)cc2)o1 (stereo not given) | -31.8 | 12.6µM* | ? | -5.2% | ?
S=c1[nH]cnc2scc(-c3ccccc3)c12 | -77.4* | 15.6% | -4.2% | -13.0% | -15.7%
O=c1c2c3c(sc2nc(NCCOCCO)n1Cc1ccco1)CCCCC3 | 89.8 | . | -9.2% | . | 0.5%
CCOC(=O)c1[nH]c(C)c(C(=O)OC)c1C | 58.6 | ? | 6.1% | ? | 15.0%
COc1ccc(/C=C/c2c([N+](=O)[O-])c(=O)n(C)c(=O)n2C)cc1 | 10.3 | -6.7%[46.1 µM] | 1.7% | . | -1.4%
CS(=O)(=O)Nc1cccc(-c2ccc3ncnc(N4CCOCC4)c3c2)c1 | . | . | . | . | -13.0%
Cc1ccccc1Oc1cc(-n2ncc(Cl)c(Cl)c2=O)ncn1 | -105.3* | ? | ? | ? | 4.47µM*
COc1cccc(/C=C/C(=O)OCC(=O)c2ccc3c(c2)NC(=O)CO3)c1OC | 7.8 | -15.8%[46.1 µM] | -9.5% | -7.7%[46.1 µM] | ?
CC(C1CC2CCC1C2)n1c(COc2ccccc2F)nnc1SCC(N)=O (stereo not given) | 4.4 | ? | 10.4% | -0.4% | -21.8%
COc1cc(/C=N/Nc2ccccn2)ccc1O | 93.5 | ? | -22.6% | ? | 7.5%
COc1ccc(Br)cc1/C=C/c1ccc2cccc(O)c2n1 | 4.0 | -1.2%[46.1 µM] | ? | -20.0%[46.1 µM] | -15.1%
Cc1cccc(C)c1NC(=O)COc1ccccc1C(=O)Nc1ccc(Br)cn1 | -65.4* | ? | 2.9% | 13.5% | 5.7%
O=C(COc1ccccc1)Nc1ccc(S(=O)(=O)Nc2ccccn2)cc1 | 2.6 | -13.8%[46.1 µM] | -6.9% | 0.4%[46.1 µM] | 32.4%
COC(=O)[C@@H]1C=C[C@H](C)[C@H](CCOc2ccccc2)O1 | . | -7.7%[14.2 µM] | . | . | .
COc1ccc(S(=O)(=O)NCCc2csc3nc(-c4ccccc4)nn23)cc1OC | 12.5 | . | . | 9.3%[46.1 µM] | 40.2%
Cc1cc(N)n2ncc(-c3ccc(F)cc3)c2n1 | 122.0 | 0.5%[46.1 µM] | 10µM* | ? | 46.5%
COc1ccc(OC)c(CNS(=O)(=O)c2ccc(-c3cc(C(F)(F)F)on3)s2)c1 | -70.3* | . | . | 11.8%[46.1 µM] | 0.0%
CCOC(=O)C1=NN(c2ccc(C)cc2)C2(S1)SC(C(C)=O)=C(C)N2c1ccccc1 (stereo not given) | -29.5 | ? | 14.1µM* | ? | -24.2%
COC(=O)N[C@H](CC(C)=O)c1ccc2c(c1)OCO2 | . | -17.1%[14.2 µM] | . | . | .
CC1=[N+](C)c2ccc3ccccc3c2C1(C)C | -84.3* | ? | ? | ? | ?
Cc1ccc2c(c1)c(C)c(C)n2CC(O)Cn1nnc2ccccc21 (stereo not given) | -14.5 | 20.6µM* | ? | ? | -56.0%
CCN(CC)S(=O)(=O)c1ccc(C)c(NC(=O)CNCc2ccccc2OC)c1 | -23.6 | 4.47µM* | ? | ? | ?
Nc1nc(NCC2CCCO2)nc(Nc2ccc(Cl)cc2)c1[N+](=O)[O-] (stereo not given) | -68.7* | -19.5%[14.2 µM] | -9.9% | -7.4% | -25.3%
COc1cccc(NS(=O)(=O)c2ccc(-n3cccn3)cc2)c1 | ? | . | 2.2% | . | -6.9%
O=C1NC2(CCCCCC2)C(=O)N1Cc1c(F)cccc1Cl | -15.0 | . | 6.3% | . | -10.0%
CCN1CCN(c2cc(C(C)(C)C)nc3c(-c4ccccc4)c(C)nn23)CC1 | -74.9* | ? | 3.98µM* | ? | -7.9%
